Inconclusive results are not listed. Entries that show only a call come without a potency. Activity calls are given as the source filed them. Calls follow the shape of the dose curve; as a rule, active = well fitted inhibition curve with a large enough effect; inconclusive = small, poorly fitted or top-dose-only effect; inactive = no such curve, though single readings can be large or run the other way.
Potency is read from the fitted curve at half-maximal effect.

The test has as its system Zika virus NS2B-NS3 protease (unlinked). Kind of test: Optimization of GU AMC qHTS for Zika virus inhibitors: Unlinked NS2B-NS3 protease assay (AID 1347151). Also: nearly all actives have a fitted effect of over 80% in size. Particulars: recombinant ZIKV NS2B-NS3 protease, fluorogenic AMC substrate; series mostly up to 52.5 µM. The procedure, abridged: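 Unlinked protease (25 nM final); buffer 10 mM Tris-HCl pH 8.0 + 0.01% Tween 20; AMC substrate; 15 min RT, dark; Δfluorescence normalized to no-inhibitor/no-enzyme controls; 4-parameter Hill fit.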
For orientation: In qHTS, concentration-response curves come from the screen itself.
Regarding `CCCCNc1ccc(C(=O)OCCN(C)C)cc1`, the Potency entry was “inactive”. Next, `CNCCCN1c2ccccc2CCc2ccccc21`: “inactive”; `Brc1c(NC2=NCCN2)ccc2nccnc12`: “inactive”; `Cc1nnc(SCC2=C(C(=O)O)N3C(=O)[C@@H](NC(=O)Cn4cnnn4)[C@H]3SC2)s1`: “inactive”. The entry for `CCN(CC)CCCN(c1ccccc1)C1Cc2ccccc2C1` is “inactive”; for `N[C@@H](COP(=O)(O)O)C(=O)O` it is “inactive”. With `Fc1ccc(C(c2ccc(F)cc2)N2CCN(C/C=C/c3ccccc3)CC2)cc1`, the Potency entry was “inactive”. Next, `NC(N)=N/N=C/c1c(Cl)cccc1Cl`: “inactive”.

Take `CCc1cccc(N(C)C(N)=Nc2cccc3ccccc23)c1`: the Potency entry was “inactive”. For the compound `CN(C)[C@@H]1C(=O)C(C(N)=O)=C(O)[C@@]2(O)C(=O)C3=C(O)c4c(O)ccc(Cl)c4[C@@H](O)[C@H]3C[C@@H]12`, the Potency entry was “inactive”.

For the compound `CCc1c(C)[nH]c2c1C(=O)C(CN1CCOCC1)CC2` (stereo unspecified), the Potency entry was “inactive”.

As for `CC(C(=O)O)c1ccc(CC2CCCC2=O)cc1` (stereo unspecified), the Potency entry is “inactive”. The figure for `CCn1cc(C(=O)O)c(=O)c2cc3c(cc21)OCO3` is 23.8 µM (active). Next, `CCO/C([O-])=N/c1c[n+](N2CCOCC2)no1`: “inactive”; `CCN(CC)CCOCCOC(=O)C1(c2ccccc2)CCCC1`: “inactive”. As for `CCCC(C(=O)OCCN(CC)CC)(c1ccccc1)c1ccccc1`, the Potency result is “inactive”. In the case of `NS(=O)(=O)c1cc2c(cc1Cl)NC(C1CC3C=CC1C3)NS2(=O)=O` (stereo unspecified), the Potency result was “inactive”. Take `COc1ccc([C@@H]2Sc3ccccc3N(CCN(C)C)C(=O)[C@@H]2OC(C)=O)cc1`: the Potency result is “inactive”. The entry for `C[N+](C)(C)CCOC(=O)CCC(=O)OCC[N+](C)(C)C` is “inactive”. The entry for `CN1CCN(C2=Nc3ccccc3Oc3ccc(Cl)cc32)CC1` is “inactive”; for `NC(=O)c1cn(Cc2c(F)cccc2F)nn1` it is “inactive”; for `CCCN(CCC)CCc1cccc2c1CC(=O)N2` it is “inactive”. With `CCN(CC)CCNC(=O)c1ccc(NC(C)=O)cc1`, the Potency entry is “inactive”. Consider `CN(C)C/C=C(/c1ccc(Br)cc1)c1cccnc1`, for which the Potency result is “inactive”. The entry for `CCCCNc1c(C(=O)OCC)c(C)nc2c1cnn2CC` is “inactive”. Consider `COc1ccc(CN(CCN(C)C)c2ccccn2)cc1`, for which the Potency result was “inactive”. Take `C#CCN(C)CCCOc1ccc(Cl)cc1Cl`: the Potency result was “inactive”. With `CCCN1C[C@H](CSC)C[C@@H]2c3cccc4[nH]cc(c34)C[C@H]21`, the Potency entry was “inactive”. Next, `CC(C)COCC(CN(Cc1ccccc1)c1ccccc1)N1CCCC1` (stereo unspecified): “inactive”. On to `O=C(O)CN(CCOCCOCCN(CC(=O)O)CC(=O)O)CC(=O)O`, for which the Potency result is “inactive”. Next, `Cc1ccc(=O)n(-c2ccccc2)c1`: 26.7 µM (active); `NC1=NCC2c3ccccc3Cc3ccccc3N12` (stereo unspecified): “inactive”. The entry for `O=C(CCNNC(=O)c1ccncc1)NCc1ccccc1` is “inactive”. Next, `C[N+](C)(C)CCCCCCCCCC[N+](C)(C)C`: “inactive”; `O=C(O)CP(=O)(O)O`: “inactive”. Turning to `Cc1scc2c1N(C(=O)CN1CCN(C)CC1)c1ccccc1NC2=O`, the Potency result was “inactive”.
